ATXN2 expr inh = inhibitors of ATXN2 expression. HEK-293 ATXN2-luciferase reporter, luminescence, 24 h. Potency, µM (highest dose often 57 µM), actives largely listed as inhibitors. actives 0.72% (n = 360,000); also: nearly all actives have a fitted effect of over 55% in size
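qHTS (up to 57 uM final) was run with 24 h compound exposure of reporter cells at 37 °C. Each well was multiplexed: SteadyGlo luminescence measured ATXN2-luciferase expression after a fluorogenic Gly-Phe-AFC viability readout (25 uM final).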
HepG2 viability = kills HepG2 cells in TGF-b inhibitor counter-screen; actives 0.76% (n = 410,000); AID 588856; HepG2 CAGA-GFP viability, ATP luminescence, 18 h; Potency, µM (titrated, usually from 46.1 µM), hits mostly cytotoxic
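HepG2 CAGA-GFP cells (1000/well, DMEM with 1% FBS) received compound, then TGF-beta at 500 pg/mL final, and were incubated 18 hours at 37 degrees C. Viability was read by CellTiter-Glo luminescence. Media-only wells were set as complete cell-killing and DMSO as no toxicity.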
TGFb inhibitor = blocks TGF-b signaling; HepG2 CAGA-GFP TGF-b/SMAD3 reporter, GFP fluorescence, 18 h; TGF-beta stimulated, 500 pg/mL final; Potency, µM (doses to about 46.1 µM), usual class: inhibitors; actives 1.2% (n = 410,000); AID 588855; also: nearly all actives have a fitted effect of over 65% in size
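Using HEPG2 CAGA-GFP reporter cells at 1000 cells/well, we pinned test compounds, stimulated with recombinant TGF-beta (500 pg/mL final) and measured total well GFP after 18 h.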
S2 tox = viability counter-screen for ATXN expression inhibitors; S2 cells (HEK-293 line with an ATXN2-luciferase reporter) viability, CellTiter-Fluor protease fluorescence, 24 h; Potency, µM (top dose mostly 56.7 µM), actives largely listed as cytotoxic; actives 0.49% (n = 400,000); also: nearly all actives have a fitted effect of over 40% in size
D3 ag = activates the human D3 dopamine receptor; actives 0.58% (n = 410,000); D3R DiscoveRx beta-arrestin cells, luminescence, 90 min; max activation, %; P35462; in the data active = max activation above about 30%
Target sequence (P35462 whole entry, looked up): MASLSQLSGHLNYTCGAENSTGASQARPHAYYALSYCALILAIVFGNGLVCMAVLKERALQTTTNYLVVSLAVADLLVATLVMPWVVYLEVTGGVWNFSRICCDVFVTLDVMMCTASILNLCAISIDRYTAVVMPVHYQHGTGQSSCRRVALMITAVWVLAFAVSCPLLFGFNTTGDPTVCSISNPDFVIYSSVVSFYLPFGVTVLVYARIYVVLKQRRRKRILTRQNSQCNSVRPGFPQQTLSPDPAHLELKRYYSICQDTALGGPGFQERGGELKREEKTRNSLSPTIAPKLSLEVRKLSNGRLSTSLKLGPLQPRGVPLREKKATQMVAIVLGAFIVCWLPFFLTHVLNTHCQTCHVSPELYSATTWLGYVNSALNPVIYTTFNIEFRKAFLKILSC
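Agonist-mode cell screen: cells plated at 1500/well and incubated overnight at 37 °C, then exposed to library compounds for 90 min at 37 °C. Detection reagent was added for 30–60 min at room temperature, and luminescence was read.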
DRD3 antagonist = antagonists of human D3 dopamine receptor; P35462; D3R cells, DiscoveRx beta-arrestin luminescence, antagonist mode; active compounds read low; max response, negative = inhibition, %; actives 2.5% (n = 360,000); AID 652054; in the data active = max response below about -50%; inconclusive = no clear call, values can overlap the other calls
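Cells plated overnight at 1500 cells/well, then exposed to library compounds with dopamine controls for 90 minutes at 37 degrees C. DiscoveRx reagent added for 30–60 minutes at room temperature; luminescence read, quantitative HTS format.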
Hits are given with their value; – = inactive; ? = inconclusive; · = no result shown; ! = not confirmed by another sample. This is a sample that favours compounds with a hit; in the whole collection about 4.8% have one here. Unless noted, calls follow the shape of the dose curve; as a rule, active = well fitted curve in the direction sought with a large enough effect; inconclusive = small, poorly fitted or top-dose-only effect, or another doubt; inactive = no such curve, though single readings can be large; an effect the other way counts as inactive or inconclusive.

SMILES | ATXN2 expr inh | HepG2 viability | TGFb inhibitor | S2 tox | D3 ag | DRD3 antagonist
CCC(=NCCc1c[nH]c2ccccc12)c1c(O)n(C)c(=O)n(C)c1=O | – | – | – | – | 65 | –
Fc1ccc(Cn2nnnc2C(c2ccc(Cl)cc2)N2CC=C(c3ccc(F)cc3)CC2)cc1 (configuration not stated) | · | – | – | – | – | –
CCOC(=O)c1c(C)n(Cc2ccccc2)c2ccc(OCC(O)CNC(C)(C)C)cc12 (configuration not stated) | 14.1µM | 17.8µM | ? | · | – | –
COC(=O)[C@]12CCC(C)(C)C[C@H]1[C@H]1C(=O)C=C3[C@@]4(C)C=C(C#N)C(=O)C(C)(C)[C@@H]4CC[C@@]3(C)[C@]1(C)CC2 | · | · | · | · | – | ·
COC(=O)[C@H]1[C@@H](OC(=O)c2ccccc2)C[C@@H]2CC[C@H]1N2C | · | · | · | – | – | ·
N=c1c2c(-c3ccccc3)c(-c3ccccc3)n(Cc3ccccc3)c2ncn1C1CCC(O)CC1 (configuration not stated) | 24.3µM | · | · | · | · | ·
Cc1ccc(S(=O)(=O)Nc2cc(C(=O)N3CCC4(CC3)OCCO4)ccc2N2CCCCC2)cc1 | – | – | – | – | – | -54
COC(=O)C1=C(c2ccc(OCc3ccccc3)cc2)C[C@@H]2CC[C@H]1N2C(=O)NC1CCN(Cc2ccccc2)CC1 | 13µM | – | ? | 11µM | – | -94
CCc1ccc2c(c1)Sc1ccccc1CC2N1CCN(C)CC1 (configuration not stated) | · | – | ? | · | – | -116
CCN(CC)CCNC(=O)c1c(O)c2ccccc2n(Cc2ccccc2)c1=O | – | – | – | ? | – | –
COc1cc(/C=C/c2nc3ccccc3c(=O)n2-c2ccc(Br)c(C)c2)ccc1O | · | – | ? | · | – | ·
CCCCCCCCCCCCCCCC[n+]1ccccc1 | 32µM! | 20µM! | 16µM | 20µM | · | ?
COc1ccc(S(=O)(=O)N(C)C[C@H]2OCCCC[C@@H](C)Oc3ccc(N(C)C)cc3C(=O)N([C@H](C)CO)C[C@@H]2C)cc1 | – | – | – | ? | – | –
Clc1ccc(COC(Cn2ccnc2)c2ccc(Cl)cc2Cl)c(Cl)c1 (configuration not stated) | ? | 16µM! | ? | ? | 47! | –
CC1=C(O)C(=O)C=C2C1=CC=C1[C@@]2(C)CC[C@@]2(C)[C@@H]3C[C@](C)(C(=O)O)CC[C@]3(C)CC[C@]12C | 2.4µM | · | · | · | · | ·
O=C(CN1CC=C(c2ccccc2)CC1)Nc1c(Cl)cccc1Cl | – | – | – | ? | – | -71
CCN(CC)C(=O)Cn1cc(S(=O)(=O)CC(=O)NCc2ccc(C)cc2)c2ccccc21 | – | – | – | ? | – | –
O=C(CN1CCOCC1)c1ccc(Br)cc1 | – | – | – | ? | – | ?
Fc1ccccc1CN1CCN(c2ccc(Cl)cc2)CC1 | – | – | – | – | – | ?
O=C(COc1ccccc1)N1CCN(CC2CC=CCC2)CC1 (configuration not stated) | – | – | – | – | – | -57
CCn1nc(/C=C/c2ccccc2)nc2c(=O)n(C)c(=O)nc1-2 | ? | 0.89µM | 0.4µM | · | – | ?
C[C@]12CC[C@H]3[C@@H](CCC4=CC(=O)CC[C@@]43C)[C@@H]1CC[C@@H]2OC(=O)CCc1ccccc1 | · | · | · | ? | – | ·
Cc1cc(C)cc(N2C(=O)NC(=O)/C(=C\c3cccn3-c3ccc(Cl)cc3)C2=O)c1 | ? | – | ? | ? | – | -72
COc1ccccc1N1CCN(Cc2cnc(-c3ccccc3)[nH]2)CC1 | – | – | – | – | – | -83
CC(C)[C@@]1(NC(=O)[C@@H]2C[C@@H]3c4cccc5[nH]cc(c45)C[C@H]3N(C)C2)O[C@@]2(O)[C@@H]3CCCN3C(=O)[C@H](Cc3ccccc3)N2C1=O | – | – | – | ? | – | -96
CC(=O)Nc1cc(C(=O)N2CCC3(CC2)OCCO3)ccc1S(=O)(=O)c1ccc(C)cc1 | – | – | – | – | – | –
COc1cccc(CN2CCN(Cc3cccc(F)c3)CC2)c1 | · | – | – | – | – | –

From PubChem
